Measured values from PubChem BioAssay.
Results filed as inconclusive are left out. Activity calls are given as the source filed them.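 How the source made its calls, unless noted: active means inhibition over a set limit, the all-compound mean plus 3 SD, in both replicate runs; inconclusive means over that limit in just one replicate run; inactive means at or under that limit in both runs.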

Experiments:
[1] = reducers of endogenous Her2 protein level, primary screen, SKBR3 breast tumor cells, AlphaScreen, ATP viability (AID 461;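 active means Her2 level under about 52% in both replicate screens, with viability over 70% of control, limit read from the data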;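 on Her2 level: lower value means less Her2 protein in the cells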;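 on viability: percent of carrier control wells set as 100% viability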); details: 18-24 h, measured here: SKBR3 viability, ATP luminescence, at 10 µM
[2] = biological target: Receptor tyrosine-protein kinase erbB-2 (Homo sapiens) (UniProt P04626); experiment: as above; details: 18-24 h, at 10 µM, stronger effect = lower value
Sequence of Receptor tyrosine-protein kinase erbB-2 (Homo sapiens) (P04626 whole entry, looked up): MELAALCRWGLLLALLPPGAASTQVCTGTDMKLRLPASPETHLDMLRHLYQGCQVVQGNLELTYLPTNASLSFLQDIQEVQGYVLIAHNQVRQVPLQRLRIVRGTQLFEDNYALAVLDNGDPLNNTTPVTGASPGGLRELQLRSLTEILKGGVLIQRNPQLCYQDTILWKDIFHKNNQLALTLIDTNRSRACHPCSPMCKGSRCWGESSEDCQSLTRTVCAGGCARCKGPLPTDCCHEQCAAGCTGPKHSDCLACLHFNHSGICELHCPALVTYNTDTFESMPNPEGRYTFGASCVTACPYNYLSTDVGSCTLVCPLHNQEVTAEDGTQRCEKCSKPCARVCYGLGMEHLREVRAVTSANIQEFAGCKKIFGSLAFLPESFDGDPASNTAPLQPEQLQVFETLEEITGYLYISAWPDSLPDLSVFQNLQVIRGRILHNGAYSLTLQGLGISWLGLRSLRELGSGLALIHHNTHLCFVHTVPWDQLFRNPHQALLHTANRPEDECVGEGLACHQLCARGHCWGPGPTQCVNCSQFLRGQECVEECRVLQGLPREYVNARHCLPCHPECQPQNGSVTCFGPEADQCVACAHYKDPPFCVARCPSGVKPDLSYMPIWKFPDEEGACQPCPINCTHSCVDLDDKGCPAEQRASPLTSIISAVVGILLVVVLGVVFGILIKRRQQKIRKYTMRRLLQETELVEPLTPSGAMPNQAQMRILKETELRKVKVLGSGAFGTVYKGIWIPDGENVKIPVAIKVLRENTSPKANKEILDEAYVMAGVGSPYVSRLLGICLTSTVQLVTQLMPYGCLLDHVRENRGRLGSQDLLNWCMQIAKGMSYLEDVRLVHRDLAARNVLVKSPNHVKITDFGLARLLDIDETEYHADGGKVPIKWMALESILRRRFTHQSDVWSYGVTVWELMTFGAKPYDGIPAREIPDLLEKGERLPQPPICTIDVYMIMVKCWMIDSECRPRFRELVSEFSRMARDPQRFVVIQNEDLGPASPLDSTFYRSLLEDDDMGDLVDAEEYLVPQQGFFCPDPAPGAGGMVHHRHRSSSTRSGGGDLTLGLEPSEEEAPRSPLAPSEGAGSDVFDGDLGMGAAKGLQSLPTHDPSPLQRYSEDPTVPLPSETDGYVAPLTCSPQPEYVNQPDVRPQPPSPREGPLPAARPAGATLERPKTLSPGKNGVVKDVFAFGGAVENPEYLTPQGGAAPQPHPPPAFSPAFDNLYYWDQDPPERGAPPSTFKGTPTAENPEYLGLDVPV

[3] = SK-BR-3 cell growth inhibitors, pilot screen, 24 h, human (AID 572;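 active means viability at or below 10% of carrier control in both of two separate runs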;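 further: compound exposure lasted between 18 and 24 h rather than exactly 24 h; 100% = carrier-treated control wells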); details: SK-BR-3 viability, CellTiter-Glo luminescence, at 10 µM, stronger effect = lower value
[4] = HUVEC growth inhibition – cell-based, human, primary screen (AID 575;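 active means viability at or below 30% in both replicate assays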;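 further: 100% = median of untreated cell wells with 0.1% DMSO on each plate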); details: HUVEC proliferation, CellTiter-Glo luminescence, 72 h; at 10 µM; stronger effect = lower value
[5] = growth inhibitors of H69AR lung tumor, primary screen, human, duplicate replicates (AID 580;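 active means viability at or under a set limit in both replicates, limit being median viability minus 3 SD, cut at about 48% in these data, passing the limit was not always enough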;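 further: 100% = mean luminescence of untreated wells and 0% = no signal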); details: H69AR lung tumor cells viability, ATP luminescence, 72 h; at 10 µM; stronger effect = lower value
[6] = reversal of MRP1-mediated doxorubicin resistance, pilot screen, H69AR cells, doxorubicin co-treatment (AID 601;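 active means viability loss from added drug above about 55%, and viability with drug at most 40%, in both replicates, limit read from the data, passing the limit was not always enough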); details: CellTiter-Glo, 72 h, at 10 µM; for differential viability (reversal): stronger effect = higher value
[7] = 384-well plate pilot, post-Golgi transport modulator project, inhibition of yeast transport mutant growth (AID 636; in the data active means inhibition above about 31%); details: absorbance 615 nm, about 18 h, stronger effect = higher value
[8] = growth suppression of yeast trafficking mutant, preliminary HTS, modulators of trafficking downstream of Golgi apparatus project, 1536-format plate, OD 615 nm (AID 637; in the data active means inhibition above about 30%); details: yeast transport mutant growth, absorbance 615 nm, 18 h; stronger effect = higher value
[9] = OD615 S. cerevisiae growth inhibition, permissive medium, pilot counter-assay, permissive growth control for S. cerevisiae lifespan shortening project (AID 705;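 active means growth inhibition above 25% in both replicates, a cutoff set 3 SD above the mean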); details: OD615, 24 h, at 10 µM, stronger effect = higher value
[10] = Restrictive medium S. cerevisiae growth inhibition, OD615, pilot screen of yeast lifespan reduction project, restrictive growth control (AID 706;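 active means growth inhibition above a set limit, 3 SD over mean compound inhibition, in both replicates, cut at about 43% in these data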;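 further: modified DeaD lifespan yeast strain shifted to restrictive glucose medium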); details: OD615, 48 h, at 10 µM, stronger effect = higher value
[11] = viability gain of MRP-1-high H69AR cells under doxorubicin, pilot screen, MRP-1 activator project, CellTiter-Glo, duplicate (AID 807;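 active means viability increase at or above a cutoff of the median across tested compounds plus 3 SD, cut at about 8.5% in these data, passing the limit was not always enough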;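 further: compound pretreatment 18-22 h then 72 h combined with doxorubicin; 0% = doxorubicin alone and 100% = vehicle without doxorubicin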); details: H69AR viability with doxorubicin, CellTiter-Glo luminescence; at 10 µM; stronger effect = higher value
[12] = growth suppression of beta-catenin knockout HCT116, pilot screen, human colon tumor cells (AID 823;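 active means cell viability at or below a set limit in both duplicate runs, the limit being the all-compound median minus 4 SD, cut at about 23% in these data, passing the limit was not always enough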;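 further: 0% = wells killed by 20 µM Hyamine and 100% = untreated DMSO cell wells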); details: CellTiter-Glo, 60 h, at 10 µM, stronger effect = lower value
[13] = growth suppression of PTEN-deleted HCT116, pilot screen, cell-based, HCT116 clonal line, CellTiter-Glo (AID 824;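 active means viability at or below 27.92% in each of two runs, the all-compound median minus 4 SD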;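 further: 0% = 20 µM Hyamine control and 100% = vehicle cell control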); details: 60 h, at 10 µM, stronger effect = lower value
[14] = inhibitors of the yeast RAM network, pilot screen, dse1pr::URA3 reporter, 5-FOA selection (AID 869);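 further: 0% = DMSO wells with no growth and 100% = 10 µM 1-NA-PP1 with full growth; RAM network block rescues cells from 5-FOA so hits raise OD615 growth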; details: S. cerevisiae dse1pr::URA3 5-FOA growth, OD615, 2 d; at 10 µM; stronger effect = higher value; strain carries analog-sensitive mutant Cbk1 kinase
[15] = RAM signaling pathway blockade in yeast – S. cerevisiae, Pdr1DBD-CYC8 efflux-inhibited sensitized strain, primary screen (AID 1298;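 active means RAM network inhibition above 8.4% in each of two replicates, 3 SD over the compound average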;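 further: 0% = DMSO untreated cells without growth and 100% = 10 µM 1-NA-PP1 full growth; higher means more yeast growth rescued from 5-FOA killing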); details: S. cerevisiae cbk1-as DSE1-URA3 strain, 5-FOA growth OD615, 2 d; at 50 µM; stronger effect = higher value
[16] = H69AR cells + 2 uM doxorubicin, measured here: viability with 2 uM doxorubicin, stronger effect = lower value
[17] = H69AR cells, compound alone cytotoxicity

Row | SMILES | viability [1] [%] | Her2 level [2] | viability [3] | viability [4] | viability [5] | differential viability (reversal) ([6]; H69AR cells + 2 uM doxorubicin) | viability [6, 16] [%] | viability [6, 17] [%] | inhibition [7] | inhibition [8] | growth inhibition [9] | growth inhibition [10] | viability increase [11] | viability [12] | viability [13] | inhibition [14] | RAM network inhibition [15]
1 | CCOC(=O)N1CCC(N2C(=O)c3ccccc3C2Nc2ccccc2C)CC1 (stereo not drawn) | 95.5 | 96.5% (inactive) | 95.5% (inactive) | 84% (inactive) | 79.8% (inactive) | 32% (inactive) | 47.8 | 79.8 | -5.2% (inactive) | -8.5% (inactive) | -16.1% (inactive) | -23.2% (inactive) | -4.35% (inactive) | 88.2% (inactive) | 82.5% (inactive) | 2.58% (inactive) | 7.43% (inactive)
2 | COc1ccc(-n2c(=O)c3c4c(sc3n3cnnc23)CC(C)CC4)cc1 (stereo not drawn) | 95.5 | 88.5% (inactive) | 95.5% (inactive) | 67.8% (inactive) | 72.2% (inactive) | 21.2% (inactive) | 51 | 72.2 | -8.11% (inactive) | 0.98% (inactive) | -10.9% (inactive) | 9.5% (inactive) | -5.52% (inactive) | 87.8% (inactive) | 92.2% (inactive) | -0.585% (inactive) | 2.05% (inactive)
3 | COc1ccc(C/C(N)=N/n2cnnc2)cc1Cl | 94 | 100% (inactive) | 94% (inactive) | 103% (inactive) | 102% (inactive) | 2.52% (inactive) | 99.4 | 102 | -2.21% (inactive) | -0.83% (inactive) | -9.88% (inactive) | -12% (inactive) | -0.81% (inactive) | 95.7% (inactive) | 99.8% (inactive) | 1.04% (inactive) | 2.47% (inactive)
4 | O=C(NC1CCCCCC1)c1c(F)c(F)c(F)c(F)c1F | 76.5 | 92% (inactive) | 76.5% (inactive) | 78.9% (inactive) | 101% (inactive) | 15.7% (inactive) | 85.2 | 101 | 0.26% (inactive) | -8.67% (inactive) | 4.54% (inactive) | 7.52% (inactive) | -3.82% (inactive) | 91.8% (inactive) | 93.5% (inactive) | 1.01% (inactive) | -1.79% (inactive)
5 | COc1ccc(C(=O)Oc2c(CN3CCOCC3)cc(Cl)c3cccnc23)cc1OC | 93 | 95.5% (inactive) | 93% (inactive) | 71.8% (inactive) | 1.58% (active) | -0.17% (inactive) | 1.75 | 1.58 | -5.87% (inactive) | -6.23% (inactive) | -12.6% (inactive) | -19.1% (inactive) | -8.29% (inactive) | 9.93% (active) | 5.98% (active) | 1.39% (inactive) | 0.26% (inactive)
6 | CCCC(=O)Nc1nc2ccc(S(N)(=O)=O)cc2s1 | 88 | 98% (inactive) | 88% (inactive) | 90% (inactive) | 106% (inactive) | 34.3% (inactive) | 71.4 | 106 | -3.33% (inactive) | 6.33% (inactive) | -4% (inactive) | -0.595% (inactive) | -1.78% (inactive) | 99.4% (inactive) | 90.5% (inactive) | 0.465% (inactive) | -0.2% (inactive)
7 | Cc1cccc(NC(=O)c2ccccc2O)c1C | 60 | 75.5% (inactive) | 60% (inactive) | 59.2% (inactive) | 93.3% (inactive) | 4.91% (inactive) | 88.4 | 93.3 | -5.95% (inactive) | -3.61% (inactive) | 2.66% (inactive) | 1.19% (inactive) | -1.89% (inactive) | 86.5% (inactive) | 86.3% (inactive) | 1.33% (inactive) | 2.03% (inactive)
8 | COCCN(CCOC)c1ncnc2c1cnn2-c1ccccc1 | 112 | 99% (inactive) | 112% (inactive) | 88.4% (inactive) | 86.6% (inactive) | -6.92% (inactive) | 93.5 | 86.6 | -4.8% (inactive) | 4.33% (inactive) | -5.8% (inactive) | 1.92% (inactive) | 1.43% (inactive) | 107% (inactive) | 98.5% (inactive) | 0.505% (inactive) | 3.39% (inactive)
9 | CCOc1ccc(C2CC(c3cccc(OC)c3)Nc3nc(N)nn32)cc1 (stereo not drawn) | 91.5 | 114% (inactive) | 91.5% (inactive) | 95.8% (inactive) | 90.7% (inactive) | -2.32% (inactive) | 93 | 90.7 | 3.85% (inactive) | 5.5% (inactive) | 5.33% (inactive) | 13.6% (inactive) | -0.23% (inactive) | 99% (inactive) | 87.1% (inactive) | 1.65% (inactive) | 4.8% (inactive)
10 | O=C(Oc1ccc2ccc(OC(=O)N3CCOCC3)cc2c1)N1CCOCC1 | 96.5 | 96% (inactive) | 96.5% (inactive) | 108% (inactive) | 84% (inactive) | -5.42% (inactive) | 89.5 | 84 | -0.13% (inactive) | -2.5% (inactive) | -14.7% (inactive) | -15.1% (inactive) | 1.51% (inactive) | 92.2% (inactive) | 87.7% (inactive) | 1.12% (inactive) | 4.57% (inactive)
11 | CCOc1ccccc1NC(=O)CSc1nnc(Cc2cccn2C)n1-c1ccc(F)cc1 | 92.5 | 78.5% (inactive) | 92.5% (inactive) | 97.4% (inactive) | 79.9% (inactive) | 1.24% (inactive) | 78.6 | 79.9 | -1.28% (inactive) | -1.17% (inactive) | 5.28% (inactive) | 7.75% (inactive) | -5.25% (inactive) | 75.5% (inactive) | 78.2% (inactive) | 1.11% (inactive) | 4.07% (inactive)
12 | CCOC(=O)c1cccc(NC2c3ccccc3C(=O)N2Cc2ccco2)c1 (stereo not drawn) | 98.5 | 98% (inactive) | 98.5% (inactive) | 76.2% (inactive) | 82.1% (inactive) | -6.29% (inactive) | 88.4 | 82.1 | -3.6% (inactive) | -0.83% (inactive) | 2.55% (inactive) | 1.38% (inactive) | -5.15% (inactive) | 64.7% (inactive) | 74.6% (inactive) | 2.4% (inactive) | 8.31% (inactive)
13 | CCN1CCN(CCCNC(=O)c2cc3sccc3n2CC)CC1 | 96.5 | 120% (inactive) | 96.5% (inactive) | 99% (inactive) | 89.4% (inactive) | -1.6% (inactive) | 91 | 89.4 | -0.27% (inactive) | 3% (inactive) | -3.32% (inactive) | -3.54% (inactive) | -1.72% (inactive) | 96.9% (inactive) | 98.6% (inactive) | 0.865% (inactive) | 1.23% (inactive)
14 | Cc1noc(C(=O)Nc2ccc3c(c2)OCO3)c1Cl | 84.5 | 75% (inactive) | 84.5% (inactive) | 51.4% (inactive) | 96.9% (inactive) | -0.25% (inactive) | 97.2 | 96.9 | -4.13% (inactive) | 1.67% (inactive) | -0.74% (inactive) | 6.31% (inactive) | -3.47% (inactive) | 95.9% (inactive) | 89.7% (inactive) | 2.92% (inactive) | 5.2% (inactive)
15 | CC(C)c1nccn1S(=O)(=O)c1cc(Cl)ccc1Cl | 104 | 112% (inactive) | 104% (inactive) | 92.2% (inactive) | 90.3% (inactive) | 3.94% (inactive) | 86.3 | 90.3 | -4.03% (inactive) | -3.83% (inactive) | -4.57% (inactive) | -1% (inactive) | 0% (inactive) | 103% (inactive) | 97.2% (inactive) | 1.64% (inactive) | 4.6% (inactive)
16 | Cc1cccnc1-n1c(CCN2C(=O)c3ccccc3C2=O)nc2ccccc2c1=O | 89.5 | 106% (inactive) | 89.5% (inactive) | 89.2% (inactive) | 95.1% (inactive) | 4.03% (inactive) | 91.1 | 95.1 | 1.28% (inactive) | -10.3% (inactive) | 6.29% (inactive) | -3.29% (inactive) | -2.01% (inactive) | 102% (inactive) | 97.4% (inactive) | 0.525% (inactive) | 3.68% (inactive)
17 | O=C(C1CCN(c2nnc(-n3cccc3)s2)CC1)N1CCc2ccccc2C1 | 88 | 93.5% (inactive) | 88% (inactive) | 58.6% (inactive) | 77.9% (inactive) | 1.77% (inactive) | 76.1 | 77.9 | -0.26% (inactive) | -6% (inactive) | 1.58% (inactive) | 1.25% (inactive) | -1.4% (inactive) | 97% (inactive) | 94.1% (inactive) | 3.21% (inactive) | 6.43% (inactive)
18 | Cc1cc(NS(=O)(=O)c2ccccc2)no1 | 114 | 115% (inactive) | 114% (inactive) | 94.5% (inactive) | 90.7% (inactive) | -1.04% (inactive) | 91.7 | 90.7 | -5.33% (inactive) | 2.83% (inactive) | -14.5% (inactive) | -6.42% (inactive) | 0.56% (inactive) | 99.9% (inactive) | 98.5% (inactive) | 1.86% (inactive) | 5.41% (inactive)
19 | COc1ccc(NC(=O)c2cnc3n(c2=O)CCS3)cc1OC | 112 | 106% (inactive) | 112% (inactive) | 88.2% (inactive) | 95.7% (inactive) | 11.8% (inactive) | 83.9 | 95.7 | -3.07% (inactive) | -4.59% (inactive) | -14.6% (inactive) | -5.98% (inactive) | 1.5% (inactive) | 109% (inactive) | 103% (inactive) | 2.45% (inactive) | 7.24% (inactive)
